From the supplement of paper PMC6555819

Tests used:
Experiment in all cases: PBM binding z-score (relative to random genomic background probes); higher = stronger binding; sequences stand for … in GC…GCGATTGACAGCGTAGAATGAAGG
[1] = tested on: FXR:RXRa (NR concentration 270 nM, RXRa partner concentration 90 nM)
Outline: (§1)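 Binding z-scores were set against random background probes. The data came from custom Agilent 4×180K protein-binding microarrays carrying double-stranded probes with 34-nt variable regions, incubated 1 h with ligand-free nuclear receptor dimers. Partner-specific antibodies detected binding, and scanned fluorescence was regression-normalized.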

[2] = tested on: LXRa:RXRa (NR concentration 270 nM, RXRa partner concentration 90 nM)
Outline: as §1

[3] = tested on: LXRa homodimer (NR concentration 270 nM)
Outline: as §1

[4] = tested on: LXRb:RXRa (NR concentration 270 nM, RXRa partner concentration 90 nM)
Outline: as §1

[5] = tested on: LXRb homodimer (NR concentration 270 nM)
Outline: as §1

[6] = tested on: PPARa:RXRa (NR concentration 270 nM, RXRa partner concentration 90 nM)
Outline: as §1

[7] = tested on: PPARg:RXRa (NR concentration 180 nM, RXRa partner concentration 90 nM)
Outline: as §1

[8] = tested on: PPARg:RXRa 270nM:90nM, anti-RXR (NR concentration 270 nM, RXRa partner concentration 90 nM)
Outline: as §1

[9] = tested on: PPARg:RXRa 30nM:10nM, anti-RXR (NR concentration 30 nM, RXRa partner concentration 10 nM)
Outline: as §1

[10] = tested on: PPARg:RXRa 90nM:30nM, anti-RXR (NR concentration 90 nM, RXRa partner concentration 30 nM)
Outline: as §1

Row | Sequence | PBM binding z-score [1] | PBM binding z-score [2] | PBM binding z-score [3] | PBM binding z-score [4] | PBM binding z-score [5] | PBM binding z-score [6] | PBM binding z-score [7] | PBM binding z-score [8] | PBM binding z-score [9] | PBM binding z-score [10]
1 | TAGCCTAGGTCAGGCGGGCCAGTATAGTGTCGGC | 1.07 | 0.958 | -0.477 | 0.401 | -0.892 | 1.55 | 0.363 | 0.51 | -0.814 | -0.109
2 | CCTGCTAGGTCATAGTCAGCTAATCTACAGTATG | 3.02 | 2.11 | 0.646 | 1.7 | 0.153 | 3.12 | 1.77 | 2.14 | 0.394 | 1.32
3 | TCTAGTTGGTCACGGAGGTCTCACACGACGGGTA | 0.555 | 0.613 | 0.0269 | 0.437 | -0.332 | 1.16 | 0.78 | 1.99 | 2.94 | 2.55
4 | CCTGACGGGTCACGAGGTTATAGCACGACGAGCG | 5.64 | 4.17 | 0.355 | 3.29 | -0.286 | 5.34 | 5.73 | 5.6 | 1.87 | 3.91
5 | CCTCGCAGGACAACAGGAGGTCAGAGCTGCCAGA | 0.787 | 1.63 | 1.92 | 1.05 | -0.469 | 1.73 | 0.326 | -0.0198 | -0.833 | -0.445
6 | CTCGAAAGGTCTTGCTCAGGTGAGTATACCAAAC | 0.669 | 0.369 | -0.371 | 0.506 | -0.158 | 0.978 | -0.115 | 0.563 | -0.064 | 0.608
7 | GGAACGTGGGCAAGTTGATAGCAGAGTTTGATGG | -0.957 | -0.763 | -0.666 | -0.678 | -0.982 | -0.579 | 0.382 | -0.458 | -0.337 | -0.422
8 | GATACAGGGCCAAGGCCAGAGTACGCGTATTGAT | -0.68 | -0.832 | -0.782 | -1 | -1.09 | -0.662 | 0.814 | 0.25 | -0.269 | -0.247
9 | GTTAGCAGGCCATTTGGGTCACTCAATGACGGGC | 0.439 | 0.0472 | -0.523 | 0.205 | -0.589 | 1.36 | 0.776 | 0.698 | -0.489 | 0.0806
10 | TCTATTAGTGGATTAGGGCAACCGAAACAGCGGA | 0.803 | 0.521 | 0.262 | 0.532 | 0.78 | 0.571 | 0.412 | 1.68 | 3.07 | 2.64
11 | ACAGACAGGTGAGTGAAGGTAGCTCAGCTGGACG | -0.0191 | -0.179 | -0.74 | -0.796 | -0.607 | -0.372 | 0.284 | 0.0552 | -0.201 | -0.0871
12 | ATCTCTAGGTAAAGATCGTTCAGTGAATGCAAAT | -0.176 | 1.87 | -0.123 | 0.339 | 0.387 | 0.218 | 0.287 | 0.923 | 0.249 | 0.749
13 | GCAGACAGGTGAAAAGCAGGTAACTCAGGGTGGC | -0.224 | -0.0671 | -0.495 | -0.319 | -0.696 | 0.507 | 0.376 | 0.014 | -0.488 | -0.253
14 | GGAACGAGAGCAAGTTGATAGCAGAGTTTGATGG | -0.63 | -0.766 | -0.719 | -0.852 | -1.03 | -0.523 | 0.39 | -0.573 | -0.225 | -0.721
15 | ACTTGCAGGCCAAGTTTGGGTCACTCAAACAAAG | 0.638 | 0.231 | -0.189 | 1.11 | -0.0882 | 1.87 | 0.148 | 0.667 | -0.561 | 0.0704
16 | ACTAGCAGGCCAAGTTTGGGTCATTCAAACAAAG | 0.394 | 0.425 | -0.172 | 0.818 | -0.545 | 1.8 | 0.0288 | 0.215 | -0.284 | -0.177
17 | GCTTACGGGTCAAATGTTATAGCATGAATAGAAT | 6.7 | 4.31 | 0.0219 | 4.11 | 0.827 | 5.85 | 6.74 | 6.08 | 3.81 | 5.84
18 | CCTTACGGGTCACTCCAGGTAATAGCATCGGAGT | 5.01 | 5.21 | 0.164 | 3.31 | 0.11 | 4.59 | 3.75 | 3.97 | 1.47 | 2.94
19 | ACTAGTTGGCCAGCTGAGGTCACACACAATTCGG | 2.99 | 2.85 | 1.49 | 3.25 | -0.00517 | 3.54 | 1.55 | 1.67 | 0.296 | 1.05
20 | CCGACTGGGCCAAGGTTACCATAACGCACAGCCA | 0.00014 | 0.358 | -0.181 | 0.279 | -1.2 | 1.01 | 1.97 | 2.37 | 0.199 | 1.39
21 | TAGCCTAGGTCAGATCGGGCCAATATACGCTATA | 1.51 | 1.46 | 0.0992 | 1.22 | 0.0531 | 1.79 | 0.875 | 0.613 | -0.00847 | 0.383
22 | GCGACTGGGGCATCAGCAGGTTACCAGAACTTAA | -0.204 | -0.156 | -0.341 | 0.413 | -1.13 | 1.04 | 0.791 | 0.667 | -0.35 | 0.126
23 | CCTGCTAGGTGAATGGTCAGCTAAAGCAGCTCGC | -0.48 | -0.375 | -0.807 | -0.625 | -0.989 | 1.25 | 2.89 | 4.11 | 2.1 | 3.81
24 | CAGCCTAGGTCAGGGACAGTATAGGAGGAACGTT | 1.72 | 1.1 | -0.189 | 0.879 | -0.664 | 2.34 | 1.26 | 1.07 | 0.251 | 0.563
